Our source for the binding signal values is publication PMC7862700, “An all-to-all approach to the identification of sequence-specific readers for epigenetic DNA modifications on cytosine”.

Common to all, as to experiment: DAPPL (digital affinity profiling via proximity ligation, sequencing); 10 mM Tris-HCl pH 7.5, 50 mM NaCl, 1 mM DTT, 4% glycerol, room temperature, 30 min; GST-TFs on glutathione beads, 16-mer random dsDNA library, 0.1% formaldehyde crosslink after washing; high values mean tight binding
Settings in all cases: protein: recombinant; tags: N-terminal GST; dsDNA, one strand shown

In one test the target is T1, FLI1 (Homo sapiens, UniProt Q01543 1-452).
T1 sequence: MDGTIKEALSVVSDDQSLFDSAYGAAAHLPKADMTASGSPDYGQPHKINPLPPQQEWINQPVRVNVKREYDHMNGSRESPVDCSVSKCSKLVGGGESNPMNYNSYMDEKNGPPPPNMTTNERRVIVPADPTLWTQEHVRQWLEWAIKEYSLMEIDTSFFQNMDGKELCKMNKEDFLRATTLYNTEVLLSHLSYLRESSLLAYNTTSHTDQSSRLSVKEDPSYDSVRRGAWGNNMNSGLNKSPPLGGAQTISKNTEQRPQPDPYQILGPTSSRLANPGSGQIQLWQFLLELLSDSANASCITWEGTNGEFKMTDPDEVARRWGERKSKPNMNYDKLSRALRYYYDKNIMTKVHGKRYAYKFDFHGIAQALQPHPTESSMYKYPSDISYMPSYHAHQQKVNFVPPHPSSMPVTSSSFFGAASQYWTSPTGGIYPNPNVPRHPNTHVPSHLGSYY
The method, boiled down: (§1)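 GST fusions of human transcription factors were expressed in yeast and captured with glutathione beads. Once given DNA barcodes and pooled alongside a tag-only sample, they were incubated for 30 min at room temperature with 200 nmole of a random double-stranded 16-mer DNA library in Tris/NaCl/DTT/glycerol buffer, then washed, crosslinked (0.1% formaldehyde), proximity-ligated, PCR-amplified and sequenced on an Illumina NextSeq500. The binding signal of each hexamer is its read frequency for a factor divided by its frequency for the tag-only sample.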

The target of another test is T2, ELK1 (Homo sapiens, UniProt P19419 1-428).
T2 sequence: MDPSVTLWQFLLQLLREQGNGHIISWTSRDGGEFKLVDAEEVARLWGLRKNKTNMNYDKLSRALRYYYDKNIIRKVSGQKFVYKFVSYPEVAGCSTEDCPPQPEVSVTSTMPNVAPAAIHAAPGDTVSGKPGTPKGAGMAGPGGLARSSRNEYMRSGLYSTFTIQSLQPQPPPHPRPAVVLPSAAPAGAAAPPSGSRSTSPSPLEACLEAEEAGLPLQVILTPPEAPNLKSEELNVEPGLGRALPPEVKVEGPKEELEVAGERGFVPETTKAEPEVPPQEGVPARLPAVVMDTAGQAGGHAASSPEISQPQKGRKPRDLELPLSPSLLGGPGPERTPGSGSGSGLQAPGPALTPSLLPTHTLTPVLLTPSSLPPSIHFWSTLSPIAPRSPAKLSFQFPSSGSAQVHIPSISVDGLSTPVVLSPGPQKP
The gist of the method:
as §1

A further test concerns the target T3, GABPA (Homo sapiens, UniProt Q06546 1-454).
T3 sequence: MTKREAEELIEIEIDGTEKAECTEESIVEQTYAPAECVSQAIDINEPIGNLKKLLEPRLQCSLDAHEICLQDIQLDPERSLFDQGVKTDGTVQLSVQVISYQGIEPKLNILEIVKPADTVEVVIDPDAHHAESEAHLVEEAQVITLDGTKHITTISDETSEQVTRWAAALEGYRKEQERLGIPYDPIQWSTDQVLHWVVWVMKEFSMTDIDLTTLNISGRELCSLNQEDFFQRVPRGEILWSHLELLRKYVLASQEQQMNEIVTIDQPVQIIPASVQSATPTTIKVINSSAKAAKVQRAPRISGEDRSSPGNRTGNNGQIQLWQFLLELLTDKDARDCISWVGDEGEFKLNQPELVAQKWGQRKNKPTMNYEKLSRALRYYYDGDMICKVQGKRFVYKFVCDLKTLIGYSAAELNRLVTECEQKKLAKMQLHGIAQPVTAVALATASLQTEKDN
The method, boiled down:
as §1

The target in a further test is T4, ERG (Homo sapiens, UniProt P11308 1-479).
T4 sequence: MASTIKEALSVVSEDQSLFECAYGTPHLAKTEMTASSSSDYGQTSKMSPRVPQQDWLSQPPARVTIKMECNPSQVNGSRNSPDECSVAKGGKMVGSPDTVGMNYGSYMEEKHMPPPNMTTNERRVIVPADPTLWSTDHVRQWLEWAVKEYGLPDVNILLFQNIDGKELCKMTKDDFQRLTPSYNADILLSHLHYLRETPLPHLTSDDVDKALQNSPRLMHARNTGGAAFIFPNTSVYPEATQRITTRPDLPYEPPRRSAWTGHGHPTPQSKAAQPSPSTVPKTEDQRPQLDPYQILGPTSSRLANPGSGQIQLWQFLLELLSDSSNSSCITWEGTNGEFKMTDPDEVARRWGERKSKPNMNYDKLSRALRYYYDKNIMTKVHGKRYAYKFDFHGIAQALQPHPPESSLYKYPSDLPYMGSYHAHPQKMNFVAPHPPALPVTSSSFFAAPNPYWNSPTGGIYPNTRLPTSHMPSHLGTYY
The method, boiled down:
as §1

The target in another test is ELF1 (Homo sapiens, UniProt P32519 1-619). The method, boiled down: as §1
Sequence of ELF1 (P32519 whole entry): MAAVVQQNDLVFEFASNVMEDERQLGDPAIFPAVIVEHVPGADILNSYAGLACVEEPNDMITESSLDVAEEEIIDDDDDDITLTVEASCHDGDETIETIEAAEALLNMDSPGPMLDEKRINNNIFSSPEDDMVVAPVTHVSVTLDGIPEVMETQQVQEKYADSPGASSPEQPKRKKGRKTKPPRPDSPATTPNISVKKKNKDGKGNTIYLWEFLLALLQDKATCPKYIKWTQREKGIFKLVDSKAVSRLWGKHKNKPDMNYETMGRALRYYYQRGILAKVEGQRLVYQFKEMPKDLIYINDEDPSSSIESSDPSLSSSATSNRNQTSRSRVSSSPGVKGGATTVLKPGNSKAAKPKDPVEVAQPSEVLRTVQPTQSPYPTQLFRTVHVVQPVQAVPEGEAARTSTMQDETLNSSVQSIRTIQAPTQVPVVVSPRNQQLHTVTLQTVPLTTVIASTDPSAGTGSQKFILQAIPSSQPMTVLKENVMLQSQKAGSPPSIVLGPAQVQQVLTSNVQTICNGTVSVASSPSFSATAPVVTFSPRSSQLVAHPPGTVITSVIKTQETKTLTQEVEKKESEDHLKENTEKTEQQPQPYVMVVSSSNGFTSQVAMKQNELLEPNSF
Another test deals with T5, EHF (Homo sapiens, UniProt Q9NZC4 1-300).
T5 sequence: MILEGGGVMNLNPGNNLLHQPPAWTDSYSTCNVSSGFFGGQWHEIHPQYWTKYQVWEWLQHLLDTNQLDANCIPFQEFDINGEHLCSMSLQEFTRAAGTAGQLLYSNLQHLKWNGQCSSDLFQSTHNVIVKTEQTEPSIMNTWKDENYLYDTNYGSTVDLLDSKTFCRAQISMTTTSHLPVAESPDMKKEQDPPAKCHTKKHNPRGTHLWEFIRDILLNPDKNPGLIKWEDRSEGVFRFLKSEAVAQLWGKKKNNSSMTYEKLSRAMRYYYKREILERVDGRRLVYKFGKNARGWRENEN
The gist of the method:
as §1

The target of the next test is SPI1 (Homo sapiens, UniProt P17947 1-270). The gist of the method:
as §1

A further test addresses SPIB (Homo sapiens, UniProt Q01892 1-262). The method, boiled down: as §1
A further test addresses T6, ELK3 (Homo sapiens, UniProt P41970 1-407).
T6 sequence: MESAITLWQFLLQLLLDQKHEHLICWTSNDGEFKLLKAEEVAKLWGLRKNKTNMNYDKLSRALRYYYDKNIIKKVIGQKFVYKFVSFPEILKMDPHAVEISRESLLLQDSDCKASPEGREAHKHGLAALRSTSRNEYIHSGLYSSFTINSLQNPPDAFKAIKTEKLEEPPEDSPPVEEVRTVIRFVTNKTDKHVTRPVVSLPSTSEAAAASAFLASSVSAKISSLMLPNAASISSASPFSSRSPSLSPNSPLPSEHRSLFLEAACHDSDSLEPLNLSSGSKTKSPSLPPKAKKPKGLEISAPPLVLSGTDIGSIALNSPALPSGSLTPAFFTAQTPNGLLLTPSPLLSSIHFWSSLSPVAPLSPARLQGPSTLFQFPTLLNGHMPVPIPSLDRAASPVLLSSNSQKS
The gist of the method: as §1

In another test the target is T7, FEV (Homo sapiens, UniProt Q99581 1-238).
T7 sequence: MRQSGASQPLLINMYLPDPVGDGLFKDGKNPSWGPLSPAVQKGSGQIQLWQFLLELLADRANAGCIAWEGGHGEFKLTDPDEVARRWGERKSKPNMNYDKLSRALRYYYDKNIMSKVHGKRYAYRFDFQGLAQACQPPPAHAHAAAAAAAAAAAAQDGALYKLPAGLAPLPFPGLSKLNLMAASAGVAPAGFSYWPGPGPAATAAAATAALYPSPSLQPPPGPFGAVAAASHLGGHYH
The method, boiled down:
as §1

The target in the next test is ETV5 (Homo sapiens, UniProt P41161 1-510). The method, boiled down: as §1
Sequence of ETV5 (P41161 whole entry): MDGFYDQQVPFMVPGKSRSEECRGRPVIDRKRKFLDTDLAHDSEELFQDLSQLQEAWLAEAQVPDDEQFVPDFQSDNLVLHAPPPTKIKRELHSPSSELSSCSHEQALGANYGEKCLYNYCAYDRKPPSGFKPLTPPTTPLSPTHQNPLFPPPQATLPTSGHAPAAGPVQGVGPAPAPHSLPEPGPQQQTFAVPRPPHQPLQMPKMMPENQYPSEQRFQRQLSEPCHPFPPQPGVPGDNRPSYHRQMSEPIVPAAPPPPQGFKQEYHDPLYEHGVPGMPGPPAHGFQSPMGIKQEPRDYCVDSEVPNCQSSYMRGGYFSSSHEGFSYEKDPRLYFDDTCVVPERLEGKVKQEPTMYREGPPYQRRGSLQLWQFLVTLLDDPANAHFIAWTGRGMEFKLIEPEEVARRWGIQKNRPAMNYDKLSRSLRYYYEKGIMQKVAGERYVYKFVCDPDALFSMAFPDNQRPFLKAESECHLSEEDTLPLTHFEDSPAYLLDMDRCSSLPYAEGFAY
For another test, the target named is T8, SPIC (Homo sapiens, UniProt Q8N5J4 1-248).
T8 sequence: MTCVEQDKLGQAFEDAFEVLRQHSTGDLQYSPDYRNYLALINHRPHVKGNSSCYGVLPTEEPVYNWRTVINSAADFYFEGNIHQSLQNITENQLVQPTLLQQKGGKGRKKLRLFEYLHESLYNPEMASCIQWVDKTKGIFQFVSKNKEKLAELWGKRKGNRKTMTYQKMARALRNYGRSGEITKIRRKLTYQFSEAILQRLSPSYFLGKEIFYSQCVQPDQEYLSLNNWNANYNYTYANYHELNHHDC
The method, boiled down: as §1

A further test concerns the target ELF4 (Homo sapiens, UniProt Q99607 1-663). The method, boiled down:
as §1

For a further test, the target named is T9, ELK4 (Homo sapiens, UniProt P28324-2 1-405).
T9 sequence: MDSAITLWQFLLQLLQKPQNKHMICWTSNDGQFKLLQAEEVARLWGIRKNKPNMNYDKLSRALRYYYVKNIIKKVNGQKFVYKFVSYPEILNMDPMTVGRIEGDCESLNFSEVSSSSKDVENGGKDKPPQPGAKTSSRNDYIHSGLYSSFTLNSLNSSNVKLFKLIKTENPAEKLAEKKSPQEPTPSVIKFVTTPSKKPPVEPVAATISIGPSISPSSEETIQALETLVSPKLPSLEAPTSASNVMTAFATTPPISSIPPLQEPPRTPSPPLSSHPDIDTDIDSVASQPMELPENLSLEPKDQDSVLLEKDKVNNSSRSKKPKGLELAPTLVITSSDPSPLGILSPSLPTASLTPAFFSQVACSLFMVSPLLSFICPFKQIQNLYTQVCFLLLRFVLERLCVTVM
The gist of the method:
as §1

The next test concerns the target T10, ETV2 (Homo sapiens, UniProt O00321 1-342).
T10 sequence: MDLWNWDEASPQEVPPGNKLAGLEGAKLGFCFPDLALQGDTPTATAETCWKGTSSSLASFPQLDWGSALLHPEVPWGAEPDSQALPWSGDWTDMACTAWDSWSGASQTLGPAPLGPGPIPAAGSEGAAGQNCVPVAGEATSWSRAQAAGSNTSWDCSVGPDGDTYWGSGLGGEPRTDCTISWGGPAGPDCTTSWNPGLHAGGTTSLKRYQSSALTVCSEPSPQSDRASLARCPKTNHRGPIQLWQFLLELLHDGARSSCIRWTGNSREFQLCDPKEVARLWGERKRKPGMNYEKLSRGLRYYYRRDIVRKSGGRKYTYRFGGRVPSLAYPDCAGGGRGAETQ
The method, boiled down:
as §1

A further test deals with T11, ELF3 (Homo sapiens, UniProt P78545 1-371).
T11 sequence: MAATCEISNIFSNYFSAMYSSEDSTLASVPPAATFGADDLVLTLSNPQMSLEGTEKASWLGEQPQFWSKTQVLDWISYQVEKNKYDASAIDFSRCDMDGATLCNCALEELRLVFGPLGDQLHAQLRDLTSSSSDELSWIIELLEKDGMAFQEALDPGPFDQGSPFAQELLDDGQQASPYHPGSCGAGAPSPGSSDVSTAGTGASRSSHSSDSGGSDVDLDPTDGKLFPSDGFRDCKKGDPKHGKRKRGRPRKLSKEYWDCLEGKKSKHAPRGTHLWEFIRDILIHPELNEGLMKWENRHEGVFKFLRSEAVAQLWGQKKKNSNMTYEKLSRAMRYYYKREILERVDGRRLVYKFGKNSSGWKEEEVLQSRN
The gist of the method:
as §1

For a further test, the target named is ETV1 (Homo sapiens, UniProt P50549 1-477). The gist of the method:
as §1

Sequence of ELF4 (Q99607 whole entry): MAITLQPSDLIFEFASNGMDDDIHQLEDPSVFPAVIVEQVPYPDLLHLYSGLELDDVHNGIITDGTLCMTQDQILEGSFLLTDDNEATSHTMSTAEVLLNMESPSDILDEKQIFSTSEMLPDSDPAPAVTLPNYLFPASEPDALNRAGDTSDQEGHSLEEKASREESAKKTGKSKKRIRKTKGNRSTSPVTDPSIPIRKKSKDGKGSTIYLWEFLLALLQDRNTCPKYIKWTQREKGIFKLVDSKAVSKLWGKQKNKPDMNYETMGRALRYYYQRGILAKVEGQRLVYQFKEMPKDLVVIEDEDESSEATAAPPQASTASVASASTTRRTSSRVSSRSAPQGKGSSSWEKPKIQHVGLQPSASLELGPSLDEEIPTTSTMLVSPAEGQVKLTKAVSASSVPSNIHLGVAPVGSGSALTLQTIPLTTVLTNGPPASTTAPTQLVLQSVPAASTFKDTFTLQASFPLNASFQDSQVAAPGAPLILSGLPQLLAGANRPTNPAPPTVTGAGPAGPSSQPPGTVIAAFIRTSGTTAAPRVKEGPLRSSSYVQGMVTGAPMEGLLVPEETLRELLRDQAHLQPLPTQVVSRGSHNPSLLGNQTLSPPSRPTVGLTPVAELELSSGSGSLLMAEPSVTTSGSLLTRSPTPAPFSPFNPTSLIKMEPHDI
Sequence of SPIB (Q01892 whole entry): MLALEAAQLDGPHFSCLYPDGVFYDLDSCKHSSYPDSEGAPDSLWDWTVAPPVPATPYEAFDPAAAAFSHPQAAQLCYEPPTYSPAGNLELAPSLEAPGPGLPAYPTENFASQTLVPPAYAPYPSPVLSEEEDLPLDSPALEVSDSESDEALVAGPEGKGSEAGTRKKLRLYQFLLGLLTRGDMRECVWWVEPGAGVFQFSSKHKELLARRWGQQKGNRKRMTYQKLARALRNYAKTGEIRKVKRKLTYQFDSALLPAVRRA
Sequence of ETV1 (P50549 whole entry): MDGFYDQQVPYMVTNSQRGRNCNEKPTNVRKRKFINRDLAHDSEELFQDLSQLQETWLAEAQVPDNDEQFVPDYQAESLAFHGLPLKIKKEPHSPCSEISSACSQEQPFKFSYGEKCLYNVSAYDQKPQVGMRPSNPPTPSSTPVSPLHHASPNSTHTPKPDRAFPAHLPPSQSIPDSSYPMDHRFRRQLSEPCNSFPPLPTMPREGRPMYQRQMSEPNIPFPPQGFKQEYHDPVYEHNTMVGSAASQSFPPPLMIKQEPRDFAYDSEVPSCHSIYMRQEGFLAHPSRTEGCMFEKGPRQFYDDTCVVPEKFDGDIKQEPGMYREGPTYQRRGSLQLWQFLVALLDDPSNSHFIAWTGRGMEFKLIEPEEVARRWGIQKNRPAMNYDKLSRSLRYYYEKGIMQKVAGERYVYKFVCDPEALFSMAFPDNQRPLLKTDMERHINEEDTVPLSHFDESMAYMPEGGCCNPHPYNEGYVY

Consider CATTCA, for which the binding signal with FLI1 was 1.17 fold enrichment (6-mer frequency, TF over GST control); in the test with ELK1, 1.14 fold enrichment (6-mer frequency, TF over GST control); in the test with GABPA, 1.1 fold enrichment (6-mer frequency, TF over GST control); with ERG, 1.17 fold enrichment (6-mer frequency, TF over GST control); with ELF1, 1.13 fold enrichment (6-mer frequency, TF over GST control); in the test with EHF, 1.05 fold enrichment (6-mer frequency, TF over GST control). Moreover, the binding signal is 1.07 fold enrichment (6-mer frequency, TF over GST control) with SPI1; 1.12 fold enrichment (6-mer frequency, TF over GST control) with SPIB; 1.16 fold enrichment (6-mer frequency, TF over GST control) with ELK3; 1.01 fold enrichment (6-mer frequency, TF over GST control) with FEV; 1.12 fold enrichment (6-mer frequency, TF over GST control) with ETV5; 1.01 fold enrichment (6-mer frequency, TF over GST control) with SPIC. In addition, the binding signal with ELF4 was 1.11 fold enrichment (6-mer frequency, TF over GST control); in the test with ELK4, 1.09 fold enrichment (6-mer frequency, TF over GST control); in the test with ETV2, 1.03 fold enrichment (6-mer frequency, TF over GST control); in the test with ELF3, 1.06 fold enrichment (6-mer frequency, TF over GST control); with ETV1, 1.15 fold enrichment (6-mer frequency, TF over GST control).
